Data taken from PubChem BioAssay (EPA / NIEHS).
Activity calls are given as the source filed them. How the source made its calls: active means hit-call score of the fitted dose curve at least 0.9, where 1 is the maximum; inactive means score below 0.9.

Columns and labels:
[1] = ATG_CRE_CIS: Attagene CIS-FACTORIAL HepG2 Assay for human cAMP Responsive Element (CRE) binding protein 3 (AID 2282926); settings: HepG2 CRE cis-reporter, Attagene multiplexed mRNA; actives raise or lower the signal
Outline: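 HepG2 cells transiently transfected with cis-element-driven multiple reporter transcription units; CRE reporter mRNA measured 24 h after dosing by RT-PCR, 6-FAM labelling, HpaI digestion and capillary electrophoresis. Bidirectional fit versus DMSO baseline.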

[2] = biological target: CCAAT/enhancer-binding protein beta (Homo sapiens) (UniProt P17676); assay: ATG_C_EBP_CIS: Attagene CIS-FACTORIAL HepG2 Assay for human CCAAT/Enhancer Binding Protein (C/EBP) beta (AID 2282927); settings: HepG2 Attagene cis-factorial transcription factor reporter; actives raise or lower the signal
Sequence of CCAAT/enhancer-binding protein beta (Homo sapiens) (P17676 whole entry, looked up): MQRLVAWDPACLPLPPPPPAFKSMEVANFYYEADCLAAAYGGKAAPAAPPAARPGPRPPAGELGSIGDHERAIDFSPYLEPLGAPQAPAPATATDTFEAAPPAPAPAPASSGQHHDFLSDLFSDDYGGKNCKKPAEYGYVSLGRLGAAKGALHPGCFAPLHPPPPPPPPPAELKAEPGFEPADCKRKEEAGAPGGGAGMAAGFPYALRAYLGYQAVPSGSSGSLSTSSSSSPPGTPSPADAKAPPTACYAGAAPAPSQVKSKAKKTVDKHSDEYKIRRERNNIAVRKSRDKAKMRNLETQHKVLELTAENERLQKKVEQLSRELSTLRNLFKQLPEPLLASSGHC
Outline: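 Transiently transfected HepG2 (MRTU library, endogenous TF-driven promoters); 24 h dosing; total RNA → oligo(dT) RT → PCR → 6-FAM primer extension → HpaI digest → CE; fit bidirectionally vs DMSO.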

[3] = ATG_CMV_CIS: Attagene CIS-FACTORIAL HepG2 Assay for human CMV (Internal Marker) (AID 2282928); settings: HepG2 CMV promoter reporter, transcription factor profiling; actives raise or lower the signal;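 further: endpoint acts as a background internal control marker rather than a target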
Outline: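 CMV internal-marker background readout in transiently transfected HepG2 cells bearing cis-regulated reporter units. Reporter mRNA is measured 24 h after dosing by RT-PCR and capillary electrophoresis, with bidirectional fitting against DMSO.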

[4] = ATG_DR4_LXR_CIS: Attagene CIS-FACTORIAL HepG2 Assay for human Liver X Receptor (LXR), DR4 submotif (AID 2282929); settings: HepG2 Attagene DR4 cis-reporter, mRNA transcription; actives raise or lower the signal
Outline: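 Fluorescence intensity of labelled reporter cDNA fragments, separated by capillary electrophoresis, gives the signal. HepG2 cells bearing cis-regulated reporter constructs were treated 24 h; activity fitted bidirectionally relative to DMSO negative control.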

[5] = biological target: Aryl hydrocarbon receptor (Homo sapiens) (UniProt P35869); assay: ATG_Ahr_CIS: Attagene CIS-FACTORIAL HepG2 Assay for human Aryl Hydrocarbon Receptor (Ahr) (AID 2282930); settings: HepG2 AhR cis-factorial reporter transcription; actives raise or lower the signal
Sequence of Aryl hydrocarbon receptor (Homo sapiens) (P35869 whole entry, looked up): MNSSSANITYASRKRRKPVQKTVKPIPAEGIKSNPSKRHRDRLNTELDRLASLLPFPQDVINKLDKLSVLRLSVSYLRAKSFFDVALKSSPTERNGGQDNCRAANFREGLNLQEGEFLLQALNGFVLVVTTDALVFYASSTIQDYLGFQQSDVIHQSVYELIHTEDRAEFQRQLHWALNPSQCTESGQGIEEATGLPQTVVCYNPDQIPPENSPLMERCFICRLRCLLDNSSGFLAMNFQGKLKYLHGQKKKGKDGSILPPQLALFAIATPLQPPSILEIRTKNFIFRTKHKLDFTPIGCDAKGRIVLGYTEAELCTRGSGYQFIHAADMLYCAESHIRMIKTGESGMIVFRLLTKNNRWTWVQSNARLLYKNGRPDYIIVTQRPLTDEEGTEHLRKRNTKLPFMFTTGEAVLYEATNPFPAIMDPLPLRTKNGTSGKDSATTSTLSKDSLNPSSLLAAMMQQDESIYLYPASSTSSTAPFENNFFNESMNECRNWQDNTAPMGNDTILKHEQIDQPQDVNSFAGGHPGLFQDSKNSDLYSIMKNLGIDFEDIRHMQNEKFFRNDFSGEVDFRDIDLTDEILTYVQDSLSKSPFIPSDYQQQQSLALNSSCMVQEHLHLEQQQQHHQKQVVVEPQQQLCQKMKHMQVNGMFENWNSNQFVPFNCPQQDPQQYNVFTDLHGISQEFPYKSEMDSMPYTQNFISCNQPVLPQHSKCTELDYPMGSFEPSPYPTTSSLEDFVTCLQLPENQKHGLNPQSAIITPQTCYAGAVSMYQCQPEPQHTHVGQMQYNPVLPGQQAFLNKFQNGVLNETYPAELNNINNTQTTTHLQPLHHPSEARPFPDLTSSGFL
Outline: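 Read-out: reporter mRNA quantified by RT-PCR with fluorescent primer extension and capillary electrophoresis. Human HepG2 liver cells carried transfected cis-promoter reporter units and were exposed to chemical for 24 h; gain or loss fitted relative to DMSO.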

[6] = ATG_AP_1_CIS: Attagene CIS-FACTORIAL HepG2 Assay for human Activator Protein 1 (AP-1) (AID 2282931); settings: HepG2 Attagene cis-factorial AP-1 reporter mRNA; actives raise or lower the signal
Outline: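 Multiplexed HepG2 reporter assay, 24 h dosing. mRNA induction detected by RT-PCR plus capillary electrophoresis. Activity fitted in both directions against DMSO.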

[7] = ATG_AP_2_CIS: Attagene CIS-FACTORIAL HepG2 Assay for human Activator Protein 2 (AP-2) (AID 2282932); settings: HepG2 AP-2 cis-reporter, Attagene transcription factor profiling; actives raise or lower the signal
Outline: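 HepG2 cells transiently transfected with cis-element reporter units and exposed for 24 h. Reporter mRNA measured by RT-PCR, FAM labelling, HpaI digestion and capillary electrophoresis. Changes in either direction fitted relative to DMSO.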

[8] = ATG_BRE_CIS: Attagene CIS-FACTORIAL HepG2 Assay for human Bone Morphogenetic Protein (BMP) Response Element (BRE) (AID 2282933); settings: HepG2 BMP response element reporter, Attagene transcription factor profiling; actives raise or lower the signal
Outline: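 Endogenous transcription factor activity read in transiently transfected HepG2 cells after 24 h chemical exposure. Bidirectional curve fitting against DMSO; readout is reporter transcript level by RT-PCR with capillary electrophoresis of labelled products.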

[9] = biological target: Retinoic acid receptor alpha (Homo sapiens) (UniProt P10276); assay: ATG_DR5_RAR_CIS: Attagene CIS-FACTORIAL HepG2 Assay for human Retinoic Acid Receptor Alpha (RARE), DR5 submotif (AID 2282934); settings: HepG2 Attagene cis-factorial RARE DR5 reporter, mRNA; actives raise or lower the signal;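 on AC50: reporter responds to endogenous RAR alpha beta and gamma in HepG2 not RARA alone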
Sequence of Retinoic acid receptor alpha (Homo sapiens) (P10276 whole entry, looked up): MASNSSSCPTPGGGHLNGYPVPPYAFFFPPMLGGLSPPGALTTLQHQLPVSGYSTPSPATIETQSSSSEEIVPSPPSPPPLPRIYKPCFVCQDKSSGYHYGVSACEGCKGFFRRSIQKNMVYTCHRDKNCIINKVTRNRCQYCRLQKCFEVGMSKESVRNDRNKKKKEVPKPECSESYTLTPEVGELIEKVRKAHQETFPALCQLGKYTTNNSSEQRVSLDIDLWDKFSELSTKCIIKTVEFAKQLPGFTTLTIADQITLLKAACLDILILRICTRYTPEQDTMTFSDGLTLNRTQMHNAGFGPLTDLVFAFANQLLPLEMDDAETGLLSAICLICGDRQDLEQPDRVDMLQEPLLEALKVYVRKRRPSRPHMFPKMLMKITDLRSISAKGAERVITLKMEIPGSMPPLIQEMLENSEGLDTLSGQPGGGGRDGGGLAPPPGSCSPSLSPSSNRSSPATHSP
Outline: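 Read-out: DR5-driven reporter transcript measured by RT-PCR, 6-FAM primer extension, HpaI digest and capillary electrophoresis. Human HepG2 liver cells carry transiently transfected cis-element reporter constructs; dosing lasts 24 h. Gain or loss of signal fitted against DMSO baseline.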

[10] = biological target: Transcription factor E2F1 (Homo sapiens) (UniProt Q01094); assay: ATG_E2F_CIS: Attagene CIS-FACTORIAL HepG2 Assay for human E2F Transcription Factor 1 (AID 2282935); settings: HepG2 Attagene cis-reporter, E2F reporter RNA transcripts; actives raise or lower the signal
Sequence of Transcription factor E2F1 (Homo sapiens) (Q01094 whole entry, looked up): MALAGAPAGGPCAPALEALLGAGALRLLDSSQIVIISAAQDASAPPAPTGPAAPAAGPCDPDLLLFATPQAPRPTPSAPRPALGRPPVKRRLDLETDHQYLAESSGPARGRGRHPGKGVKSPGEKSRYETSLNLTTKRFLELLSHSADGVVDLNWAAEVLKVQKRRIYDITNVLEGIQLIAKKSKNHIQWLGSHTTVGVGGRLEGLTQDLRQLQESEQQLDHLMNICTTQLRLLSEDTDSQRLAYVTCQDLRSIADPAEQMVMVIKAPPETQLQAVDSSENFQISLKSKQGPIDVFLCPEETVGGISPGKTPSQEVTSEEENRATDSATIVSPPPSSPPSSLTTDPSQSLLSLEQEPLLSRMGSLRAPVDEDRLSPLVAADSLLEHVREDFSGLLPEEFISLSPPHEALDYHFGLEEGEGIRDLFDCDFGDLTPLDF
Outline: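 Endogenous E2F1 activity read through cis-promoter reporter units transfected into HepG2. After 24 h compound treatment, reporter mRNA measured by RT-PCR, HpaI digestion and capillary electrophoresis. Bidirectional fit versus DMSO.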

[11] = ATG_E_Box_CIS: Attagene CIS-FACTORIAL HepG2 Assay for human Enhancer Box (E-box) (AID 2282936); settings: HepG2 E-box cis-reporter transcription, actives raise or lower the signal
Outline: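 HepG2 cells transiently transfected with multiplexed cis-element reporter units, dosed 24 h; reporter mRNA quantified by RT-PCR, 6-FAM labelling, HpaI digestion and capillary electrophoresis. E-box (USF1) signal fitted bidirectionally vs DMSO.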

[12] = ATG_M_61_CIS: Attagene CIS-FACTORIAL HepG2 Assay for M61 Transcription Factor (Internal Marker) (AID 2282937); settings: HepG2 Attagene CIS-FACTORIAL M61 internal marker reporter; actives raise or lower the signal
Outline: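 Endogenous transcription factor activity in HepG2 is read through transiently transfected cis-element reporter units. After 24 h dosing, RNA undergoes reverse transcription, PCR and primer extension with 6-FAM before capillary electrophoresis; DMSO-referenced bidirectional fit.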

[13] = ATG_EGR_CIS: Attagene CIS-FACTORIAL HepG2 Assay for human Early Growth Response 1 (EGR1) (AID 2282938); settings: HepG2 Attagene CIS-FACTORIAL EGR reporter mRNA; actives raise or lower the signal
Outline: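 Activity is taken as induction or loss of reporter mRNA versus DMSO, fitted bidirectionally. Transcripts from cis-regulated reporter units in transiently transfected HepG2 were measured after 24 h by RT-PCR with capillary electrophoresis.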

[14] = ATG_ERE_CIS: Attagene CIS-FACTORIAL HepG2 Assay for Estrogen Response Element (ERE) (AID 2282940); settings: HepG2 ERE cis-reporter, Attagene RNA transcript; actives raise or lower the signal
Outline: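 After 24 h compound treatment, RNA from transfected HepG2 cells was reverse-transcribed, reporter cDNA PCR-amplified, FAM-labelled, HpaI-cut and resolved by capillary electrophoresis. ERE-driven cis reporter transcripts reflect endogenous factors; gain or loss scored against DMSO.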

[15] = ATG_Ets_CIS: Attagene CIS-FACTORIAL HepG2 Assay for human Erythroblast Transformation Specific (ETS) (AID 2282941); settings: HepG2 ETS cis-reporter transcription, actives raise or lower the signal
Outline: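 HepG2 cells transfected with multiple cis-regulated reporter units measuring endogenous ETS-driven transcription, 24 h after dosing. Reporter mRNA quantified by RT-PCR with capillary electrophoresis; bidirectional fit relative to DMSO.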

[16] = biological target: Hepatocyte nuclear factor 3-beta (Homo sapiens) (UniProt Q9Y261); assay: ATG_FoxA2_CIS: Attagene CIS-FACTORIAL HepG2 Assay for human Forkhead box A2 (FOXA2) (AID 2282942); settings: HepG2 cis-reporter transcription factor activity, 24 h; actives raise or lower the signal
Sequence of Hepatocyte nuclear factor 3-beta (Homo sapiens) (Q9Y261 whole entry, looked up): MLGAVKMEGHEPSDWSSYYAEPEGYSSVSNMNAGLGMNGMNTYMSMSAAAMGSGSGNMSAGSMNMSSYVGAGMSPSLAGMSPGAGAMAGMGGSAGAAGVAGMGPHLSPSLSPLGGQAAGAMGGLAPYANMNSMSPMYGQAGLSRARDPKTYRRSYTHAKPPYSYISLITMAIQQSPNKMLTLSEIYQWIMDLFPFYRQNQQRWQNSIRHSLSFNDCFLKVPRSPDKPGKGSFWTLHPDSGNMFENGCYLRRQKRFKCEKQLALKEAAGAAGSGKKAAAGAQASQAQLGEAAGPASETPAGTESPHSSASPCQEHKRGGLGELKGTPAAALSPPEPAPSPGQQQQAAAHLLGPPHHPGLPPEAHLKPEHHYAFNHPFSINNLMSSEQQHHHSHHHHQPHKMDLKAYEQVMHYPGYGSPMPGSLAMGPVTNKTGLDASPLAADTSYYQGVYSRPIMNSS
Outline: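 Reporter transcript induction is measured by fluorescence after capillary electrophoresis of RT-PCR products from HepG2 cells exposed 24 h. Cis-regulated reporter units report endogenous factor activity; curves fitted both directions against DMSO.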

[17] = ATG_FoxO_CIS: Attagene CIS-FACTORIAL HepG2 Assay for human Forkhead box O (FoxO) (AID 2282943); settings: HepG2 Attagene cis-reporter, FoxO element, mRNA; actives raise or lower the signal
Outline: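 Read-out: fluorescence of 6-FAM-labelled reporter cDNA fragments resolved by capillary electrophoresis. Transiently transfected HepG2 cells were dosed for 24 h; activity fitted in both directions relative to DMSO controls.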

[18] = ATG_GATA_CIS: Attagene CIS-FACTORIAL HepG2 Assay for human GATA Binding Protein (AID 2282944); settings: HepG2 GATA cis-element reporter, Attagene multiplex mRNA; actives raise or lower the signal
Outline: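 Reporter transcripts from a GATA cis-regulated unit, among multiplexed reporters in transfected HepG2 cells, were measured by RT-PCR with capillary electrophoresis after 24 h dosing. Induction or loss scored relative to DMSO.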

[19] = ATG_GLI_CIS: Attagene CIS-FACTORIAL HepG2 Assay for human Zinc Finger Protein GLI1 (AID 2282945); settings: HepG2, Attagene cis-factorial reporter mRNA, GLI element; actives raise or lower the signal
Outline: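 Transiently transfected HepG2 cells report endogenous transcription factor activity via cis-element-driven reporter units. After 24 h compound exposure, reporter mRNA was measured by RT-PCR with capillary electrophoresis; bidirectional fitting against DMSO baseline.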

[20] = ATG_M_19_CIS: Attagene CIS-FACTORIAL HepG2 Assay for M19 Transcription Factor (Internal Marker) (AID 2282939); settings: HepG2 Attagene CIS-FACTORIAL M19 internal marker reporter; actives raise or lower the signal
Outline: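 Internal marker readout, fitted in both directions against DMSO, from HepG2 cells carrying transfected cis-element reporter constructs; RT-PCR and capillary electrophoresis of reporter mRNA after 24 h exposure.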

Measured: AC50

CCOc1cccc(C2(N3CCN(c4ccccc4)CC3)CCC(C)CC2)c1 (configuration not stated)
not listed: [20]
inactive: all other assays above

Cc1ccc(N)cc1
not listed: [14] | [20]
inactive: all other assays above

N#CC(Br)Br
active: [14] 76.7 µM
not listed: [20]
inactive: all other assays above

Cc1cc(N=Nc2ccccc2C)ccc1N
active: [5] 2.99 µM | [8] 33.4 µM | [13] 21.6 µM | [16] 15.7 µM
not listed: [14] | [20]
inactive: all other assays above

CCCCC(CC)COC(=O)c1ccc(C(=O)OCC(CC)CCCC)c(C(=O)OCC(CC)CCCC)c1 (configuration not stated)
not listed: [14] | [20]
inactive: all other assays above

Nc1ccc(N=Nc2ccccc2)cc1
active: [5] 25.4 µM | [7] 169 µM | [8] 59.4 µM | [11] 100 µM | [13] 50.6 µM | [14] 27 µM
not listed: [20]
inactive: all other assays above

Nc1cc(Cl)cc(C(=O)O)c1Cl
active: [5] 58 µM
not listed: [14] | [20]
inactive: all other assays above

CCN(CC)CCO
not listed: [9] | [14]
inactive: all other assays above

CC(C)(C)OOC(=O)c1ccccc1
active: [3] 74.8 µM | [6] 130 µM | [10] 158 µM | [17] 156 µM
not listed: [14] | [20]
inactive: all other assays above

Cn1cc(-c2ccccc2)c(=O)c(-c2cccc(C(F)(F)F)c2)c1
active: [1] 79.1 µM | [2] 66.9 µM | [4] 73.7 µM | [5] 69.1 µM | [9] 15.3 µM | [11] 55 µM
not listed: [20]
inactive: all other assays above

C1=Cc2cccc3cccc1c23
not listed: [14] | [20]
inactive: all other assays above

CS(=O)(=O)NC(=O)c1cc(Oc2ccc(C(F)(F)F)cc2Cl)ccc1[N+](=O)[O-]
not listed: [14] | [20]
inactive: all other assays above

ClC1=C(Cl)[C@]2(Cl)[C@H]3[C@H]([C@@H]4C=C[C@H]3C4)[C@@]1(Cl)C2(Cl)Cl
active: [3] 45.6 µM | [4] 25.9 µM | [6] 46.9 µM | [13] 33.4 µM | [14] 16.1 µM
not listed: [9]
inactive: all other assays above

OCCCBr
not listed: [20]
inactive: all other assays above

C[N+](C)(C)CC1CO1 (configuration not stated)
not listed: [20]
inactive: all other assays above
